Shown are actives, neighbours in structure and some others; about 2.1% of the full set was active somewhere.
COUP-TFII inh: blocks human COUP-TFII nuclear receptor; P24468; HEK293T NGFI-A luciferase reporter, luminescence; inhibition, % at 8.6 µM; 370,000 tested, 0.7% active; AID 686940;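 active = inhibition above a per-plate cutoff, mean inhibition of test wells between control levels plus 3 SD, cut at about 38% in these data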;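 note: cells cotransfected with COUP-TFII expression vector driving the NGFI-A reporter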
GalR3 antagonist: antagonists of human GalR3; O60755; inhibition, % at 3 µM; AID 651719; HEK293 GalR3-CNG cAMP membrane potential fluorescence; galR3 body fused to GalR1 C-terminus; 360,000 tested, 0.44% active;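 active = inhibition above the screen-wide average plus 3 SD, cut at about 13% in these data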;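 note: forskolin and galanin both at EC90 stimulate the cells; cAMP rise reported by CNG channel membrane potential dye signal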
Target sequence (O60755 1-299 limits assumed): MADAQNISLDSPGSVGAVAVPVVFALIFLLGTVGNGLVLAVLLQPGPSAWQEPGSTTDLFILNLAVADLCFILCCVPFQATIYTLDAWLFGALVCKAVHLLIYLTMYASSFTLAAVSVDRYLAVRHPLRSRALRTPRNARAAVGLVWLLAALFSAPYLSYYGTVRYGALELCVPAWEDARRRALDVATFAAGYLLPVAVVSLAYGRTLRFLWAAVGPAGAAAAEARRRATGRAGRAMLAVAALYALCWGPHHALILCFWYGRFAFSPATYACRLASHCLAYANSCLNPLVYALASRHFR
aDG glyco up: increases alpha dystroglycan glycosylation; Pro5-aDG cells, alpha-DG glycosylation AlphaScreen (IIH6); 0% Pro5, 100% B10-LARGE cell signal; activation, % at 10 µM; 360,000 tested, 0.22% active; AID 624168;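 active = activation of at least 8% versus controls, or a plate z-score of at least 8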;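 note: Pro5 are CHO cells carrying HIG-tagged alpha-DG that lacks glycosylation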
Gli-Sufu antag: antagonists of Gli-Sufu signaling; Sufu-KO-LIGHT fibroblasts, Gli luciferase reporter luminescence; inhibition, % at 5 µM; 340,000 tested, 0.74% active;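 active = inhibition above about 55%, limit read from the data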
Env fusion inh: inhibitors of HIV Env-mediated cell fusion; AID 651610; HeLa-JRFL Env/CEM21 cell fusion, luciferase; inhibition, % at 12.3 µM; 360,000 tested, 1.1% active;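 active = mean replicate inhibition score of at least 50 and every replicate individually at or above 50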
Numbers stand for hits; - = inactive; . = no result given; ! = not active in a repeat; [ ] = dose if it differs, or a comment.

SMILES	COUP-TFII inh	GalR3 antagonist	aDG glyco up	Gli-Sufu antag	Env fusion inh
Cc1ccccc1CN(C)C[C@@H]1OCc2cnnn2CCCC(=O)N([C@@H](C)CO)C[C@@H]1C	.	.	.	.	-
COc1cc2c(c(OC)c1OC)-c1ccc(OC)c(=O)cc1[C@@H](NC(C)=O)CC2	-	.	-	-	-
N#Cc1c(OCC(=O)c2ccccc2)nc2c(c1-c1ccco1)CCc1ccccc1-2	-	-	-	-	-
Cc1ccc2c(c1)c1c3n2CCN(CC(N)=O)C3CCC1 (stereo not given)	-	-	-	-	81.0
CCOC(=O)C1=C(CC)Nc2ccccc2N=C1NC(=O)Nc1ccc(Cl)c(Cl)c1	-	-	-	-	113.5
COc1ccccc1NC(=O)COC(=O)c1ccc([N+](=O)[O-])s1	-	13.1	-	-	-
C[C@@H]1CCCCO[C@@H](CN(C)Cc2ccccc2)[C@H](C)CN([C@@H](C)CO)C(=O)c2cc(NC(=O)Nc3cccc4ccccc34)ccc2O1	.	.	.	.	-
C[C@@H]1CN([C@H](C)CO)C(=O)c2cc(/C=C/c3ccccc3)cnc2O[C@@H]1CN(C)C(=O)c1ccc2c(c1)OCO2	.	.	.	.	-
Cc1cccc(-c2cc(NC=O)c3ncc(-c4cccc(C(=O)N(C)C)c4)n3c2)c1	-	-	-	.	-
C[C@H]1CCCCO[C@H](CN(C)C(=O)Nc2ccc(C(F)(F)F)cc2)[C@@H](C)CN([C@@H](C)CO)C(=O)c2cc(NC(=O)Cc3ccccc3)ccc2O1	.	.	.	.	65.8[16.7 µM]
CCCCCCCCN1C(=O)[C@@H](CC(=O)NCc2ccc(OC)c(OC)c2)C[C@@]2(C(=O)OC)C1=C[C@H](C(C)(C)C)O[C@@H]2C	-	-	.	.	69.9
CCCCCCCCCCCCCCCC[N+](C)(C)CCN(Cc1ccc(OC)cc1)c1ncccn1	.	.	-	64.1	.
C[C@H]1CCCCO[C@@H](CN(C)Cc2ccncc2)[C@@H](C)CN([C@@H](C)CO)C(=O)c2cc(NC(=O)Nc3cccc4ccccc34)ccc2O1	.	.	.	.	69.9[16.7 µM]
COC(=O)c1c(-c2ccsc2)sc2ccc(-c3cc(OC)c(OC)c(OC)c3)cc12	-	-	-	-	59
CCOC(=O)c1[nH]cnc1N=Nc1c(O)ccc2ccccc12	-	-	-	57	-
CCc1cccc(NC(=O)C2CCN(S(=O)(=O)c3ccc4c(c3)CC(C)N4C(C)=O)CC2)c1 (stereo not given)	-	-	-	-	68
CCCNC(=O)C[C@@H]1CC[C@H]2[C@@H](COc3ccc(NC(=O)c4cc(C)on4)cc3C(=O)N2C)O1	.	.	.	.	-
COC(=O)c1cc2c(c3c4cc(OC)ccc4n(S(=O)(=O)c4ccccc4)c13)C(=O)N(Cc1ccc(C(F)(F)F)cc1)C2	-	-	.	.	95.7
COC(=O)C[C@@H]1CC[C@H]2[C@@H](COc3ccc(NC(=O)c4ccccc4OC)cc3C(=O)N2C)O1	.	.	.	.	-
CC(C)NC(=O)N(C)C[C@@H]1Oc2c(NC(=O)NC3CCCCC3)cccc2C(=O)N([C@@H](C)CO)C[C@@H]1C	.	.	.	.	-
O=C(C[C@@H]1C[C@@H]2c3cc(NC(=O)c4ccc5c(c4)OCO5)ccc3O[C@@H]2[C@H](CO)O1)NC1CCCCC1	.	.	.	.	-
O=C(Nc1ccc(F)cc1F)c1cccc(C(=O)Nc2ccc(F)cc2F)n1	-	-	-	-	57.8
COc1cc(C#Cc2c(-c3cncn3C)n(C)c3ccc(-c4cnc(N5CCOCC5)nc4)cc23)cc(OC)c1	-	-	-	-	-
C[C@H]1CN([C@@H](C)CO)C(=O)c2cc(NC(=O)Nc3ccc4c(c3)OCO4)ccc2O[C@H]1CN(C)CC1CCCCC1	.	.	.	.	-
CO[C@H]1CN(C)C(=O)c2cc(NC(=O)Nc3ccc(Cl)c(Cl)c3)ccc2OC[C@H](C)NC[C@H]1C	.	.	.	.	-
SMILES	COUP-TFII inh	GalR3 antagonist	aDG glyco up	Gli-Sufu antag	Env fusion inh
C[C@H]1CN([C@@H](C)CO)C(=O)c2cccc(NS(=O)(=O)c3cccs3)c2O[C@H]1CN(C)CC1CC1	.	.	.	.	-
C=CCn1c(C)cc(C2=NNC(=Nc3ccc(C)cc3)SC2)c1C	-	-	-	-	-
COc1ccc(S(=O)(=O)Nc2ccc3c(c2)C(=O)N([C@@H](C)CO)C[C@H](C)[C@@H](CN(C)Cc2ccc(Oc4ccccc4)cc2)O3)cc1	.	.	.	.	63[16.7 µM]
Cc1ccc(S(=O)(=O)Nc2ccc3c(c2)CC(=O)N([C@@H](C)CO)C[C@H](C)[C@H](CN(C)Cc2ccc(-c4ccccc4)cc2)O3)cc1	.	.	.	.	-
CC(=O)c1ccc(OCCCC(=O)Nc2cc(S(=O)(=O)N(C)C)ccc2C)cc1	-	-	-	-	-
C[C@H]1CN([C@@H](C)CO)C(=O)c2cc(NS(C)(=O)=O)ccc2O[C@@H]1CN(C)Cc1ccc(Cl)c(Cl)c1	.	.	.	.	62[16.7 µM]
C[C@H](CO)N1C[C@H](C)[C@H](CN(C)S(=O)(=O)c2ccccc2)Oc2ccc(NC(=O)Cc3cn(C)c4ccccc34)cc2CC1=O	.	.	.	.	94.2[16.7 µM]
C=CCN1C(=O)[C@]2(O[C@H](CCn3cc(CCO)nn3)[C@@H]([Si](C)(C)c3ccc(OC)cc3)[C@@H]2C)c2cc(N3C(=O)c4cccc5cccc3c45)ccc21	.	.	.	.	70[16.7 µM]
COc1cccc(S(=O)(=O)N(C)C[C@H]2Oc3cc(C4=CCCC4)ccc3S(=O)(=O)N([C@H](C)CO)C[C@H]2C)c1	.	.	.	.	94.6[16.7 µM]
Cc1cccc(NC(=S)N/N=C/c2ccc([N+](=O)[O-])s2)c1	-	-	-	-	105.1
Cc1noc(C)c1S(=O)(=O)N(C)C[C@@H]1OCCCC[C@H](C)Oc2ccc(NC(=O)NC3CCCCC3)cc2C(=O)N([C@H](C)CO)C[C@H]1C	.	.	.	.	-
CCc1cnc(N2[C@H](C#N)[C@H](c3ccc(C#Cc4ccccc4F)cc3)[C@@H]2CO)s1	.	.	.	.	-
O=c1[nH][nH]cc1C=Nc1ccccc1O	-	-	-	-	71.5
C#CC[N+]1(CC#Cc2ccccc2)CCCCC1	-	-	-	-	-
C/C=C/c1ccc(OCCOCCNCc2ccccc2)c(OC)c1	-	-	-	-	89.4
Cc1noc(C)c1NC(=O)N(C)C[C@@H]1Oc2ccc(NC(=O)CCCCCC(=O)Nc3ccccc3N)cc2CC(=O)N([C@H](C)CO)C[C@@H]1C	.	.	.	.	-
c1ccc(-c2noc(-c3ccc4ccccc4c3)n2)nc1	.	.	-	61.9	.
CCCCOc1ncnc2c1[nH]c1ccc(OC)cc12	-	-	.	-	-
C[C@H](CO)N1C[C@H](C)[C@@H](CN(C)S(C)(=O)=O)Oc2c(NC(=O)C3CCCCC3)cccc2C1=O	-	-	-	-	-
C[C@H]1CCCCO[C@H](CN(C)C(=O)Nc2ccc(C(F)(F)F)cc2)[C@@H](C)CN([C@@H](C)CO)C(=O)c2cc(NC(=O)Nc3ccccc3)ccc2O1	.	.	.	.	63.5[16.7 µM]
COc1ccc([Si](C)(C)[C@@H]2[C@@H](CCO)O[C@]3(C(=O)N(Cc4ccccc4)c4ccc(N5C(=O)c6cccc7cccc5c67)cc43)[C@H]2C)cc1	.	.	.	.	64[16.7 µM]
COc1nc(Nc2nc3ccccc3c(=O)[nH]2)nc2ccc(C)cc12	-	-	-	63	103
O=[N+]([O-])c1ccc(N2CCC(=NOCc3ccc(Cl)cc3)CC2)cc1	-	-	-	-	74.6
CCN(CC(O)CON=C1c2ccccc2-c2ccccc21)S(=O)(=O)c1ccc(C)cc1 (stereo not given)	-	-	-	-	79.1
C[C@H]1CCCCO[C@H](CN(C)C(=O)Nc2ccc(C(F)(F)F)cc2)[C@@H](C)CN([C@@H](C)CO)C(=O)c2cc(NC(=O)Nc3ccc4c(c3)OCO4)ccc2O1	.	.	.	.	72.0[16.7 µM]
